Reference: PubChem BioAssay AID1861 (The Scripps Research Institute Molecular Screening Center, 2009)
Screen size: about 290,000 compounds; about 3,100 (1.1%) were called active. Shown is part of a subset that was picked to be rich in actives. Values without a mark were called inactive. Cut-off read from the data, not from the text of the source: active = inhibition above about 16% (passing the limit was not always enough); inactive = the rest.

These compounds were tested against Neuropeptides B/W receptor type 1 (Homo sapiens) (UniProt P48145) (assay: GPR7 receptor antagonists, primary screen, cell-based, fluorescence, single concentration (AID 1861;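 note: cells stimulated with the agonist NPW; 0% = agonist with vehicle and 100% = vehicle without agonist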)). Conditions: GPR7-expressing cells, fluorescence antagonist assay; at 4.4 µM; stronger effect = higher value.
Sequence of Neuropeptides B/W receptor type 1 (Homo sapiens) (P48145 whole entry, looked up): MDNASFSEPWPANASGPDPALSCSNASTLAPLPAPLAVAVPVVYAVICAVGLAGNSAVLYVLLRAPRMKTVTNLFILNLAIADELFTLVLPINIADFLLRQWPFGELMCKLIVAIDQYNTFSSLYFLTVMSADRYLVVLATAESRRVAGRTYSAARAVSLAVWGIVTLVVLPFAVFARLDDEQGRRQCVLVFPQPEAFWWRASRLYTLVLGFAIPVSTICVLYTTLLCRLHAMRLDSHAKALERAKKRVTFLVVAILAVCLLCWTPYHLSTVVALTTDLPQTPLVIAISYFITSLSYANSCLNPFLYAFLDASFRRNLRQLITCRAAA

Compound | inhibition
CC1CCN(S(=O)(=O)c2ccc(S(=O)(=O)NCc3cccnc3)cc2)CC1 | -1.72%
CCOC(=O)C1(Cc2ccccc2C(F)(F)F)CCN(C(=O)c2cc(C)n(C)n2)CC1 | -2.9%
CN(CC(=O)Nc1ccccc1C(F)(F)F)C(=O)Cc1ccccc1F | -10.8%
O=C(Nc1ccc2ccccc2c1)Nc1ccc2snnc2c1 | 31.3% (active)
O=C(NCCNc1ccc([N+](=O)[O-])cc1Cl)c1ccccc1F | 33.5% (active)
CCOc1ccc(C(=O)NC(=S)Nc2ccc(NC(=O)C(C)C)cc2)cc1[N+](=O)[O-] | -1.37%
C=CCn1c(CNC(=O)c2ccco2)nnc1SCC(=O)c1ccc(OC)cc1 | -0.25%
Cc1ccc(S(=O)(=O)N2CCC(C)CC2)cc1C(=O)NCc1ccccn1 | -11.1%
N#Cc1ccc(CSc2ncccn2)cc1 | 3.62%
Fc1ccc(-c2ccc(-c3nn4c(-c5ccco5)nnc4s3)o2)cc1 | 29% (active)
O=C(OC1CCOC1=O)c1ccc(-c2nc3ccccc3s2)s1 (stereo not drawn) | 13.3% (active)
Cc1cccc2c1N(CC(=O)OC(C)C)C(=O)C2=O | -5.53%
O=C(NC(=O)c1ccccc1)NC(=O)c1ccccc1 | 6%
Cc1cccc(NC(=S)NCCc2ccc(Cl)cc2)c1C | -3.82%
CN(C)c1ccc(Nc2c3c4c(cccc4n(C)c2=O)C(=O)c2ccccc2-3)cc1 | -1.09%
O=C(Nc1cccc(Cl)c1N1CCOCC1)c1cccnc1 | -1.34%
COc1ccc(C)cc1NC(=O)NCCCCc1ccccc1 | 28.4% (active)
CCC(Cc1ccccc1)NC(=O)C1CCCCC1 (stereo not drawn) | -7.32%
CN(Cc1ccccc1)c1nc2c(c(=O)[nH]c(=O)n2C)n1CCSc1nc2ccccc2[nH]1 | -4.5%
CCc1ccc(S(=O)(=O)Nc2cc3c(cc2N2CCCCC2)n(C)c(=O)c(=O)n3C)cc1 | 4.78%

Compound | inhibition
CN(C)CCCN(C(=O)c1ccc(S(=O)(=O)N2CCCc3ccccc32)cc1)c1nc2ccc(F)cc2s1 | 41.8% (active)
COc1cccc(CNS(=O)(=O)c2csc(C(N)=O)c2)c1 | -3.2%
COc1ccc2[nH]c(=O)c(C3c4cc(OC)c(OC)cc4CCN3C(=O)c3ccco3)cc2c1 (stereo not drawn) | -13.4%
NS(=O)(=O)c1cccc(NC(=O)CSc2nc3ccccc3n2-c2ccccc2)c1 | 0.27%
CCN(CC)CCn1cnc2c1c(=O)[nH]c(=O)n2Cc1ccccc1 | -8.02%
Cc1c(CCC(=O)N[C@@H](CC(C)C)C(=O)O)c(=O)oc2c(C)c3oc4c(c3cc12)CCCC4 | -11.3%
Cc1cccc(-c2nc3ccc(C(=O)NCCN4CCN(C)CC4)cc3nc2-c2cccc(C)c2)c1 | 31.6% (active)
Cc1ccc(NC(=S)N(CCCN2CCC(C)CC2)Cc2ccco2)cc1 | 26.8% (active)
O=C(CSc1nnnn1C1CCCC1)N1CCCCC1 | 0.56%
Cc1cc(Cl)ccc1OCCCC(=O)NCc1ccccn1 | 5.1%
CCOc1ccc2nc(N(CCN(C)C)C(=O)c3ccc4ccccc4c3)sc2c1 | 3%
Clc1ccc(C2CC(c3cccs3)n3ncnc3N2)cc1Cl (stereo not drawn) | 24.9% (active)
Cc1ccc2nc(C)c3c(c2c1)N(c1ccccc1)CC3 | 36.7% (active)
O=S(=O)(Nc1ccc2[nH]ncc2c1)c1ccccc1Cl | 6.14%
Cc1cc(-n2nc(C)cc2C)n2nc(C)c(-c3ccccc3)c2n1 | -6.35%
CN(c1ccc(C(=O)NCCC2=CCCCC2)cc1)S(C)(=O)=O | 10.7%
COC(=O)Cc1ccc(NC(=S)NCc2ccc(Cl)cc2)cc1 | -7.45%
CC(=O)N1CCCc2cc(S(=O)(=O)N3CCCC(C(=O)NCc4ccc(Cl)cc4)C3)ccc21 (stereo not drawn) | 0.31%
CCOC(CNC(=O)C1CCN(S(=O)(=O)c2ccc3nc4c(c(C(=O)O)c3c2)CC(C)CC4)CC1)OCC (stereo not drawn) | -21.9%
CC1CCCN(CCCNC(=O)CN2C(=O)COc3ccc(S(=O)(=O)N4CCOCC4)cc32)C1 (stereo not drawn) | -10.9%

Compound | inhibition
Cc1nc(C)c(C(=O)Nc2cccc(C)c2C)o1 | 1.66%
CCN(CC)Cc1c(C(=O)OC)nnn1-c1nonc1N | 36.6% (active)
COc1ccc(NC(=O)C2C3CCC(O3)C2C(=O)O)cc1OC (stereo not drawn) | -10.2%
COc1cc(OC)c(S(=O)(=O)Nc2ccccc2C(=O)O)cc1S(=O)(=O)Nc1ccccc1C(=O)O | -13.8%
N=C1C(c2nc3ccccc3s2)=C(O)CN1NC(=O)c1ccc([N+](=O)[O-])cc1 | 2.09%
CCc1ccc(C(=O)OCC(=O)Nc2cccc(S(=O)(=O)NC3=NCCCCC3)c2)cc1 | 11.6%
CCOC(=O)c1sc(NC(=O)CSc2nnc(-c3ccco3)o2)c(C(=O)OCC)c1C | -9.68%
O=C(/C=C/Sc1ncn[nH]1)c1ccc(Cl)cc1 | 4.91%
O=C1CSC(c2ccccc2)N1c1nc(-c2ccc(Cl)cc2Cl)cs1 (stereo not drawn) | -0.11%
Cc1ccc(S(=O)(=O)N2CCN(c3ccccc3)CC2)cc1C | 0.58%
CCOc1ccc(CN2CCC(n3nccc3NC(=O)C3CC3)CC2)cc1CO | 1.55%
O=C(/C=C/c1cccs1)c1cc(Cl)ccc1OC(=O)N1CCOCC1 | -2.52%
Cc1ccc(N(CC(=O)Nc2cccc(N(C)S(C)(=O)=O)c2)S(C)(=O)=O)cc1 | -0.43%
CSc1ccccc1NC(=O)CN(C)CC(=O)Nc1cccc(Br)c1 | 3.51%
COc1ccc(Nc2cc(Cl)ccc2C(=O)O)cn1 | -11.5%
CC(C)CC(CCc1ccccc1)OS(N)(=O)=O (stereo not drawn) | -8.91%
S=C(NCCCc1ccccc1)Nc1ccc(Br)cc1 | -16.1%
CCOC(=O)N1CCC(N2Cc3cccc(C(=O)Nc4c(C)cccc4CC)c3C2=O)CC1 | 8.95%
